The source of these data is PubChem BioAssay.

Molecules are shown by their SMILES. “And” between values parts separate entries of the source, which are not always exact repeats. Equal values may be shown once. Inconclusive results are not listed. The source made the active and inactive calls.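 How the source made its calls, unless noted: active means z-score of at least 1.8 in each of two replicates, scored against plate mean and spread of sample wells; inactive means the rest.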

Test [1] is described as follows: stimulators of nuclear beta-catenin in C2C12, primary screen, imaging, WNT3A-conditioned medium, mouse C2C12, NPC library (AID 1117326; in the data active means nuclear beta-catenin stimulation mostly above about 4.2%, no sharp cut-off; inactive means mostly below about 10%). The following applies: stronger effect = higher value.
Test [2] is described as follows: stimulators of insulin release from INS-1E, primary screen, cell-based, 5 mM glucose, NPC library (AID 1117329;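 active means compound raises insulin release from rat beta cells at 5 mM glucose, no numeric limit stated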). The following applies: rat INS-1E insulin secretion, at 10 µM, stronger effect = higher value.
The nature of test [3]: growth inhibition of GSK3B-pretreated HCT116 cells – cell-based, CellTiter-Glo, 0.2 to 20 µM (AID 1117336;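 active means compounds lowering colon cancer cell viability after pretreatment blocking the GSK3B kinase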). The following applies: HCT116 viability after GSK3B inhibitor, at 20 µM, stronger effect = higher value. A general note: Cellular ATP, detected with luciferase, serves as a proxy for viable cell number.
Test [4] can be described thus: inhibition of endothelial tube formation, primary screen, imaging, VEGF stimulated, CD31 staining, tube area, NPC library (AID 1117340;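 active means compound that reduces growth-factor-driven endothelial tube area in a mixed cell culture, no cutoff stated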). The following applies: VEGF-stimulated ADSC/ECFC co-culture, at 10 µM, stronger effect = higher value.
A short description of test [5]: glucagon-like peptide 1 release enhancers, primary assay, NCI-H716 cell line, NPC library (AID 1117341;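 active means compound raises GLP1 secretion from the human gut endocrine cells, with no numeric limit stated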). The following applies: NCI-H716 cells, at 10 µM, stronger effect = higher value.
Test [6] can be described thus: HCT116 colon cancer cell growth inhibition, primary screen, CellTiter-Glo luminescence, NPC library (AID 1117342;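 active means compounds that lower survival of HCT116 colon cancer cells in the luminescence readout, no numeric limit stated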). The following applies: at 20 µM (top of the series).
Test [7] can be described thus: CellTiter-Glo luminescent readout of SW480 viability loss, NPC library primary (AID 1117343;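 active means compounds that lower viability of the colon cancer cells in the luminescence readout, with no numeric limit stated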). The following applies: CellTiter-Glo luminescence; at 20 µM (top of the series) unless noted.
Test [8] can be described thus: decreased DLD-1 cellular survival, CellTiter-Glo luminescent readout, NPC compound collection, primary HTS (AID 1117346;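 active means compounds that lower survival of DLD-1 colon cancer cells in the luminescence readout, no cutoff given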). The following applies: DLD-1 viability, CellTiter-Glo luminescence; at 20 µM (top of the series).
The test system of test [9] is Aerobactin synthetase IucA (Klebsiella pneumoniae). Briefly: IucA aerobactin synthetase inhibitors, biochemical, Tocris library, absorbance (AID 1345561; call rule not given here;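 further: 100% = enzyme without compound and 0% = no enzyme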). The following applies: purified IucA enzyme assay, absorbance (OD) read-out; stronger effect = lower value;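 tested at 8 µM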.
Test [10] in a line: sensitizers of A549 cells to miR-34 induction, primary screen, imaging, A549 dox-inducible miR-34, nuclei and caspase counts (AID 1347080;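 active means compounds whose cell count with miR-34 switched on is under 0.7 times the count with it off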). The following applies: A549 miR-34 inducible, Hoechst nuclei count, 48 h.
Test [11] is described as follows: viability rescue of complex I mutant cybrids, primary screen, cell-based, galactose medium, ATP luminescence (AID 1645843).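 Further: positive z means more ATP and so rescue of galactose-driven cybrid death.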 The following applies: complex I mutant cybrid cells, 72 h, stronger effect = higher value.
Test [12] is described as follows: liver-stage malaria parasite growth inhibition, primary screen, cell-based, HepG2, luciferase luminescence, HepG2 viability (AID 624349; in the data active means parasite load remaining mostly below about 12%, no sharp cut-off; inactive means mostly above about 10%;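 further: 100% = mean of DMSO negative control wells on the same plate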). The following applies: P. berghei liver stage in HepG2, luciferase luminescence, concentration not given here; parasite load remaining: stronger effect = lower value; viability: measured here: HepG2 viability without parasites.
Test [13] in a line: survival rescue of mitochondrial mutant cells in low glucose, primary screen, MELAS cybrids, Rieske KO mouse fibroblasts, CellTiter-Glo (AID 1508586;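 active means mean z-score across replicates of 1.96 or higher in either the MELAS or the Rieske mutant cell line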;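 further: z relative to plate mean and SD of compound and empty wells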).
Test [14] is described as follows: growth inhibition of DIPG glioma cells, dose response, cell-based, JHH-DIPG-1, MIPE4.0, CellTiter-Glo, qHTS (AID 1347062; cut-off not given, nearly all actives have AC50 up to about 27 µM;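 further: cells exposed to compound for two days before readout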). The following applies: JHH-DIPG-1 viability, CellTiter-Glo ATP luminescence.
The nature of test [15]: viability loss in pontine glioma line – cell-based, SU-DIPG-XXV, MIPE5.0, CellTiter-Glo, qHTS, dose response (AID 1347065; cut-off not given, nearly all actives have AC50 up to about 26 µM;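 further: cells exposed to compound for 48 hours before ATP readout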). The following applies: CellTiter-Glo ATP luminescence.
Test [16] can be described thus: SU-DIPG-VI glioma cell viability, MIPE4.0 library, CellTiter-Glo luminescence, qHTS (AID 1347066; cut-off not given, nearly all actives have AC50 up to about 30 µM;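 further: cells exposed to compound for 48 hours before readout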). The following applies: CellTiter-Glo ATP luminescence.
A short description of test [17]: SU-DIPG-XXV glioma cell viability, MIPE5.0 library, qHTS (AID 1347068; cut-off not given, nearly all actives have IC50 up to about 30 µM).
Test [18] can be described thus: growth inhibition of DIPG glioma cells, dose response, cell-based, SU-DIPG-XVII, MIPE5.0, CellTiter-Glo, qHTS (AID 1347060; cut-off not given, nearly all actives have AC50 up to about 26 µM). The following applies: SU-DIPG-XVII viability, CellTiter-Glo ATP luminescence.
Test [19] can be described thus: growth inhibition of DIPG glioma cells, dose response, cell-based, SU-DIPG-XIII, MIPE4.0, CellTiter-Glo, qHTS (AID 1347061; cut-off not given, nearly all actives have AC50 up to about 37 µM;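 further: cells exposed to compound for 48 hours before readout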). The following applies: SU-DIPG-XIII viability, CellTiter-Glo ATP luminescence.
Setting [20] is: stronger effect = lower value, cell number ratio, induced over uninduced.
The mark [21] stands for this setting: measured here: relative caspase fold change +Dox/-Dox.
Setting [22] is: measured here: total cells with miR-34 induction, stronger effect = lower value.
Where [23] appears, read: measured here: total cells without miR-34 induction.
Where [24] appears, read: MELAS cybrid survival, CellTiter-Glo 48 h, stronger effect = higher value.
Setting [25] is: Rieske KO mouse fibroblast survival, CellTiter-Glo 72 h.

What is called remaining activity is the signal under treatment as a percentage of the control signal. For the molecule `O=S1(=O)c2cccc3cccc(c23)N1CCCN1CCN(c2ccc(F)cc2)CC1`, the nuclear beta-catenin stimulation in test [1] (at 10 µM) is 1.8% (inactive); in test [1] (stimulation, at 2 µM), 17.7%. Also, the insulin secretion stimulation in test [2] is 3.4% (inactive). Moreover, in test [3], the viability decrease is 74.5% (active). Moreover, in [4], the tube area decrease was -3% (inactive). Besides, the GLP1 secretion stimulation in [5] is 0.3% (inactive). For the same molecule, in [6], the inhibition of viability was 104% (active). The viability decrease (inhibition) in test [7] is 136% (active); in test [8], 84.5% (active). Further, the remaining activity in test [9] was 92.7% (inactive). The fold change in [10] (setting [20]) was 0.902 (inactive); in test [10] (setting [21]), 1.69. Further, the cell count in [10] (setting [22]) was 7340; in [10] (setting [23]), 8140. Besides, the z-score in test [11] is -0.675 (inactive).

As usually defined, the viability is a read-out of living cells in per cent, often relative to untreated cells. For `COCCOC(=O)C1=C(C)NC(C)=C(C(=O)OC/C=C/c2ccccc2)C1c1cccc([N+](=O)[O-])c1` (configuration not stated), the parasite load remaining in test [12] was 41.2% (inactive). For the same molecule, the viability in test [12] was found to be 106%. For the same molecule, the nuclear beta-catenin stimulation in test [1] (at 10 µM) was 2.6% (inactive); in test [1] (stimulation, at 2 µM) it was 0.8%. Besides, in [2], the insulin secretion stimulation was -0.8% (inactive). In addition, in test [3], the viability decrease was 77.2% (active). Further, in test [4], the tube area decrease is 104% (active). Moreover, the GLP1 secretion stimulation in [5] is -1.2% (inactive). In test [6], the inhibition of viability was 77% (active). Besides, the viability decrease (inhibition) was 87.1% (active) in test [7] and 86.4% (active) in [8]. Also, the remaining activity in test [9] was 100% (inactive). Moreover, the fold change is 1.33 (inactive) and 0.874 (inactive) and 0.908 (inactive) in test [10] (setting [20]); 0.592 and 1.2 and 1.19 in test [10] (setting [21]). The cell count is 2620 and 3270 and 8480 in test [10] (setting [22]); 1970 and 3740 and 9340 in test [10] (setting [23]). Besides, the z-score in test [13] (setting [24]) is 0.948 (inactive) and 0.937 (inactive); in [13] (setting [25]), 1.43 and 0.674; in [11] it was -1.04 (inactive) and -0.7 (inactive) and -0.745 (inactive).

The term AC50 denotes the midpoint of the concentration-response curve, whichever way the signal moves. Regarding `CC#C[C@]1(O)CC[C@H]2[C@@H]3CCC4=CC(=O)CCC4=C3[C@@H](c3ccc(N(C)C)cc3)C[C@@]21C`, the nuclear beta-catenin stimulation in test [1] (at 10 µM) is 9.1% (inactive); in [1] (stimulation, at 2 µM), 4%. The insulin secretion stimulation in test [2] is 1% (inactive). Moreover, the viability decrease in [3] is 94.5% (active). Moreover, the tube area decrease in test [4] was 16.1% (inactive). The GLP1 secretion stimulation in [5] was -3.8% (inactive). The inhibition of viability in [6] was 84.3% (active). For the same molecule, the viability decrease (inhibition) in test [7] is 102% (active); in test [8] it was 98.6% (active). In addition, the remaining activity in test [9] was 115% (inactive). In addition, the figures for the AC50 in [14], in test [15] and in [16] were 235 nM (active), 29.5 µM (active) and 2.96 µM (active), respectively. Further, the molecule was classed as inactive in [17]. The z-score is 1.08 (inactive) and 0.356 (inactive) in [13] (setting [24]); 0.475 and 1.05 in [13] (setting [25]); 0.48 (inactive) and -0.34 (inactive) and 0.325 (inactive) in [11].

`COC(=O)[C@@H]1CC2=CC(=O)CC[C@]2(C)[C@@]23O[C@@H]2C[C@@]2(C)[C@@H](CC[C@@]24CCC(=O)O4)[C@H]13`: the nuclear beta-catenin stimulation in test [1] (at 10 µM) is -0.1% (inactive); in [1] (stimulation, at 2 µM), 1.3%. Also, in test [2], the insulin secretion stimulation was -0.55% (inactive). Also, the viability decrease in test [3] is -0.7% (inactive). Also, the tube area decrease in test [4] is 23.1% (inactive). For the same molecule, the GLP1 secretion stimulation in test [5] is -1.5% (inactive). Moreover, the inhibition of viability in test [6] is -5.5% (inactive). Besides, the viability decrease (inhibition) was 24.4% (inactive) in test [7] and -7.2% (inactive) in test [8]. The remaining activity in [9] was 96.4% (inactive). Besides, the result in test [18], in [19], in [16] and in test [17] was inactive. For the same molecule, the fold change in [10] (setting [20]) was 0.96 (inactive); in test [10] (setting [21]), 1.45. The cell count was determined as 9220 in test [10] (setting [22]) and 9600 in [10] (setting [23]). Moreover, the z-score in test [11] is -0.005 (inactive).

For `CN(C)C/C=C(/c1ccc(Br)cc1)c1cccnc1`, the parasite load remaining in test [12] is 94.7% (inactive) and 60.5% (inactive). Further, the viability in test [12] was 85.2% and 195%. Further, the nuclear beta-catenin stimulation was 1.1% (inactive) in [1] (at 10 µM) and -0.9% in test [1] (stimulation, at 2 µM). Besides, the insulin secretion stimulation in [2] is 45% (active). For the same molecule, the viability decrease in [3] was -1.3% (inactive). Moreover, the tube area decrease in [4] was 9.7% (inactive). Also, the GLP1 secretion stimulation in [5] was 8% (inactive). In addition, the inhibition of viability in [6] is 41.9% (inactive). Also, the viability decrease (inhibition) in test [7] was 52.1% (active); in test [8], 5.9% (inactive). For the same molecule, the remaining activity in [9] is 124% (inactive). For the same molecule, the fold change in [10] (setting [20]) is 1.02 (inactive) and 0.948 (inactive) and 0.885 (inactive); in [10] (setting [21]), 0.961 and 0.963 and 4.02. Moreover, the cell count in [10] (setting [22]) was 8760 and 8650 and 11500; in test [10] (setting [23]), 8570 and 9130 and 13000. The z-score in test [11] is -0.1 (inactive) and -0.42 (inactive).
